Here are results for 21 compounds from PubChem BioAssay (NCATS).

“And” between values parts separate entries of the source, which are not always exact repeats. Identical values can stand only once. Results filed as inconclusive are left out. Unmarked numbers belong to inactive results. The source made the active and inactive calls. The call rests on the fitted dose curve; in most records, active means well fitted inhibition curve with a large enough effect; inconclusive means small, poorly fitted or top-dose-only effect; inactive means flat fitted curve, though single readings scatter.

For one experiment, the system named is CRL-7250. The experiment is described as follows: Cytotoxic Profiling of Annotated Libraries Using Quantitative High-Throughput Screening (AID 1296008). Further: potency means the concentration at half of the fitted maximal effect. On max response: on the % scale 0 is the no-effect control and ±100 the full control effect. The conditions noted are these: Five cell lines viability, CellTiter-Glo ATP luminescence, 48-72 h; max response: stronger effect = lower value. Summed up: (§1)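 Cells exposed to compounds for 48 or 72 hr at 37 degrees Celsius. Viability read as ATP-coupled luminescence with CellTiter-Glo after 10 min at room temperature.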
Background: In ATP-based viability assays light output follows the ATP content of the culture.

In a further experiment the test system is HEK293. Described as above. The note with it: Five cell lines viability, CellTiter-Glo ATP luminescence, 48-72 h; max response: stronger effect = lower value. Summed up:
as §1

Experiment [1] concerns HaCat. Described as above. The note with it: Five cell lines viability, CellTiter-Glo ATP luminescence, 48-72 h; max response: stronger effect = lower value. Summed up:
as §1

The test system of the next experiment is KB-3-1. The experiment is described as above. The note with it: Five cell lines viability, CellTiter-Glo ATP luminescence, 48-72 h; max response: stronger effect = lower value. Summed up:
as §1

The subject of another experiment is NIH3T3. The description is as above. The conditions noted are these: Five cell lines viability, CellTiter-Glo ATP luminescence, 48-72 h; max response: stronger effect = lower value. Summed up: as §1
For experiment [2], the system named is HACAT. The experiment can be described thus: qHTS assay to identify novel small-molecules to repurpose for Merkel cell carcinoma treatment (AID 1296009). The note with it: MCC and control cell lines, CellTiter-Glo viability, 72 h; at 44.8 µM (top of the series) unless noted. Summed up:
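Cells were treated for 72 hr at 37 degree celsius with compounds in 8- or 11-point dose response. Viability was read by CellTiter-Glo luminescence, normalized to no-cell (cytotoxicity) and DMSO controls.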
For orientation: qHTS replaces the single test concentration by a dilution series.
Further: nearly all actives have a fitted effect of over 60% in size.

As for `OCCc1ccccc1`, the max response in the experiment with CRL-7250 was 4.7%; with HEK293, -1.38%; in the experiment with HaCat [1], -14.1%; in the experiment with KB-3-1 it was -8.71%; with NIH3T3, -0.715%.
In the case of `CC(C)=CCC/C(C)=C/CC/C(C)=C/CCC(=O)OC/C=C(\C)CCC=C(C)C`, the max response is -7.77% in the experiment with CRL-7250, -2.81% with HEK293 and -12.9% with KB-3-1. Besides, the result in the experiment with HaCat [1], with NIH3T3 and in the experiment with HACAT [2] was inactive.
On to `Nc1nnnn1-c1ccccc1`, for which the max response with CRL-7250 is -0.0528%; in the experiment on HEK293, -1.05%; in the experiment with HaCat [1], -26.2%; with KB-3-1, 7.05%; in the experiment with NIH3T3 it was -4.79%.
On to `O=C(O)[C@H](O)[C@@H](O)[C@H](O[C@@H]1O[C@H](CO)[C@H](O)[C@H](O)[C@H]1O)[C@H](O)CO`, for which the max response in the experiment on CRL-7250 was -2.55%; with KB-3-1 it was -11.9%; with NIH3T3, -0.868%. In addition, the result in the experiment with HEK293, in the experiment on HaCat [1] and in the experiment with HACAT [2] was inactive.
`O=C(Oc1ccccc1)c1ccccc1O`: the compound was classed as inactive in the experiment on CRL-7250, in the experiment with HEK293, in the experiment on HaCat [1] and in the experiment with HACAT [2]. Also, the results for the max response in the experiment with KB-3-1 and in the experiment with NIH3T3 were -0.601% and 3.3%, respectively.
Turning to `O=C(OCC1(COC(=O)c2cccnc2)CCCC(COC(=O)c2cccnc2)(COC(=O)c2cccnc2)C1O)c1cccnc1`, the max response in the experiment on CRL-7250 was -5.9%; in the experiment on HEK293 it was -9.95%; with KB-3-1, 8.89%; in the experiment on NIH3T3 it was -1.33%. Besides, the compound was classed as inactive with HaCat [1] and with HACAT [2].
Turning to `CC(C)(C)c1nnc(NS(=O)(=O)c2ccccc2)s1`, the results for the max response in the experiment on CRL-7250, in the experiment on KB-3-1 and in the experiment with NIH3T3 were 4.99%, 3.82% and 1.08%, respectively. For the same compound, the compound was classed as inactive with HEK293, in the experiment on HaCat [1] and in the experiment with HACAT [2].
On to `CC(C)(C)C(O)/C=C/c1ccc2c(c1)OCO2` (stereo not given), for which the call in the experiment with CRL-7250 was inactive. Also, the max response was 0.172% in the experiment with HEK293, -0.175% with HaCat [1], -0.272% in the experiment on KB-3-1 and -4.85% with NIH3T3.
`Oc1ccc(CCNCCCCCCNCCc2ccccc2)cc1O`: the max response in the experiment with CRL-7250 is -8.57%; with KB-3-1, -20.6%; in the experiment with NIH3T3, -5.45%. Besides, the Potency in the experiment on HEK293 is 23.7 µM (active). The compound was classed as inactive in the experiment with HaCat [1] and in the experiment with HACAT [2].
Take `Cc1ccc(O)cc1`: the max response with CRL-7250 was -3.08%; in the experiment with HEK293, 0.45%; in the experiment with KB-3-1 it was -1.63% and -10.4%; in the experiment on NIH3T3, 0.99%. In addition, the call with HaCat [1] and with HACAT [2] was inactive.
Regarding `C[C@]12CCC(=O)C=C1CC[C@@H]1[C@@H]2[C@@H](O)C[C@@]2(C)[C@H]1CC[C@]2(O)C(=O)COC(=O)CCC(=O)O`, the max response was -0.174% with CRL-7250, 3.66% in the experiment with HEK293, -3.29% with HaCat [1] and -0.87% in the experiment on KB-3-1. Further, the outcome in the experiment on NIH3T3 was inactive.
Take `CO/N=C(/C(=O)N[C@@H]1C(=O)N2C(C(=O)OCOC(=O)C(C)(C)C)=C(C)CS[C@H]12)c1csc(N)n1`: the call with CRL-7250, in the experiment with HaCat [1] and with HACAT [2] was inactive. For the same compound, the figures for the max response in the experiment on HEK293, in the experiment with KB-3-1 and in the experiment with NIH3T3 were 4.75%, -4.57% and 0.923%, respectively.
`C=CCOc1cc(Cl)ccc1C(=O)NCCN(CC)CC`: the max response with CRL-7250 was -3.78%; with HEK293, -33.1%; in the experiment on KB-3-1 it was 6.3%; in the experiment on NIH3T3 it was 1.31%. Further, the compound was classed as inactive in the experiment on HaCat [1] and in the experiment on HACAT [2].
With `Cc1nc([N+](=O)[O-])cn1-c1ccc([N+](=O)[O-])cc1`, the max response with CRL-7250 is 1.02%; with HEK293 it was 0.842%; in the experiment with KB-3-1, 5.55%. Also, the outcome with HaCat [1], in the experiment on NIH3T3 and in the experiment on HACAT [2] was inactive.
As for `CCOC(=O)NNc1ccc(N(CC)CC(C)O)nn1` (stereo not given), the max response in the experiment on CRL-7250 was 2.28%; in the experiment with KB-3-1, -6.42%; with NIH3T3 it was 4.97%. For the same compound, the result with HEK293, in the experiment with HaCat [1] and with HACAT [2] was inactive.
As to `CSc1ccc(/C=C2/C(C)=C(CC(=O)O)c3cc(F)ccc32)cc1`, the compound was called inactive in the experiment with CRL-7250, in the experiment with HaCat [1] and in the experiment with HACAT [2]. Besides, the max response was 0.521% with HEK293, -18.2% in the experiment with KB-3-1 and -3.24% in the experiment on NIH3T3.
For `O=C(O)CNC(=O)CNC(=O)CNC(=O)CSC(=O)c1ccccc1`, the max response in the experiment with CRL-7250 is -5.45%; in the experiment on HEK293 it was -4.78%; in the experiment with HaCat [1], -1.1%; in the experiment with KB-3-1, 4.32%; in the experiment with NIH3T3, 1.99%.
With `CN(C(=O)C(Cl)Cl)c1ccc(OC(=O)c2ccco2)cc1`, the max response in the experiment with CRL-7250 is 4.42%; in the experiment with HEK293, -3.53%; in the experiment on KB-3-1, -7.7%; in the experiment on NIH3T3, 1.4%. Also, the call with HaCat [1] and in the experiment with HACAT [2] was inactive.
As for `CC(=O)OCC(=O)[C@@]1(O)[C@H](OC(C)=O)C[C@H]2[C@@H]3CCC4=CC(=O)C=C[C@]4(C)[C@@]3(F)[C@@H](O)C[C@@]21C`, the compound was called inactive with CRL-7250, with HEK293, in the experiment with HaCat [1], in the experiment with NIH3T3 and in the experiment with HACAT [2]. Further, the max response in the experiment with KB-3-1 was 1.08%.
As for `O=C(CCCCCCCCC#CI)Oc1ccccc1`, the max response was 1.88% in the experiment with CRL-7250 and 0.745% in the experiment on NIH3T3. For the same compound, the compound was classed as inactive in the experiment on HEK293, in the experiment with HaCat [1], in the experiment with KB-3-1 and in the experiment with HACAT [2].
Take `OCc1cccnc1`: the max response with CRL-7250 was -0.394%; with HEK293, -2.02%; in the experiment with HaCat [1] it was 3.51%; with KB-3-1 it was 3.27%. Moreover, the compound was classed as inactive with NIH3T3.
